In PubChem BioAssay AID1159580 (chemical genetic matrix, 2015):
Hit rate of the full screen: of about 5,500 compounds, about 2,000 (36%) were called active. Another 18% or so got no clear call; they are omitted. No stated cut-off is given here; in the data, active means normalized growth mostly below about 0.91 (no sharp cut-off); inconclusive means no clear call, values can overlap the other calls; inactive means mostly above about 0.92. The list shows a part of the results.

Experiment: chemical genetic growth profiling, strain panel (AID 1159580);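 further: tested at 20 µM; growth read once vehicle control cultures reached saturation at 30 °C; 1 = growth at the plate median or of vehicle wells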
Details: S. cerevisiae deletion strains, growth OD
[1] = locus YHR030C, strain SLT2, stronger effect = lower value
[2] = locus YHR079C, strain IRE1, stronger effect = lower value
[3] = locus YJL095W, strain BCK1, stronger effect = lower value
[4] = locus YJR066W, strain TOR1, stronger effect = lower value
[5] = locus YLR113W, strain HOG1, stronger effect = lower value
[6] = locus YNL183C, strain NPR1, stronger effect = lower value
[7] = locus YOR231W, strain MKK1, stronger effect = lower value
[8] = locus YPL256C, strain CLN2, stronger effect = lower value
[9] = locus YJL187C, strain SWE1, stronger effect = lower value

Measured: normalized growth

O=C(O)/C=C/c1ccccc1
active: [1] 0.834 | [2] 0.838 | [3] 0.862 | [4] 0.801 | [5] 0.722 | [6] 0.786 | [7] 0.823 | [8] 0.742

O=C(N/N=C\C=C\c1ccccc1)c1ccccc1-n1cccc1
inactive: locus YAL013W, strain DEP1, stronger effect = lower value 0.96 | locus YBR229C, strain ROT2, stronger effect = lower value 0.979 | locus YDL101C, strain DUN1, stronger effect = lower value 0.993 | locus YDR150W, strain NUM1, stronger effect = lower value 0.996 | locus YEL061C, strain CIN8, stronger effect = lower value 1 | locus YGR078C, strain PAC10, stronger effect = lower value 0.988 | [1] 0.925 | locus YHR087W, strain rtc3, stronger effect = lower value 0.93 | [9] 0.976 | locus YJR043C, strain POL32, stronger effect = lower value 1.01 | locus YJR075W, strain HOC1, stronger effect = lower value 0.997 | locus YLR039C, strain RIC1, stronger effect = lower value 0.87 | locus YLR058C, strain SHM2 (second series), stronger effect = lower value 0.97 | locus YLR085C, strain ARP6, stronger effect = lower value 0.836 | locus YLR262C, strain YPT6, stronger effect = lower value 0.833 | locus YML094W, strain GIM5, stronger effect = lower value 0.939 | locus YMR219W, strain ESC1, stronger effect = lower value 0.99 | locus YMR263W, strain SAP30, stronger effect = lower value 0.973 | locus YMR307W, strain GAS1, stronger effect = lower value 0.713 | locus YNL128W, strain TEP1, stronger effect = lower value 0.987 | locus YNL153C, strain GIM3, stronger effect = lower value 1 | locus YNL298W, strain CLA4 (second series), stronger effect = lower value 0.928 | locus YNL322C, strain KRE1, stronger effect = lower value 0.996 | locus YNR030W, strain Alg12, stronger effect = lower value 0.906 | locus YPL055C, strain LGE1, stronger effect = lower value 0.899 | locus YPL241C, strain CIN2, stronger effect = lower value 0.948 | locus YPR135W, strain CTF4, stronger effect = lower value 0.795

CC(=O)/C(=C\c1ccccc1)CC(=O)O
inactive: locus YAL021C, strain ccr4, stronger effect = lower value 1 | locus YAL026C, strain drs2, stronger effect = lower value 0.995 | locus YAL030W, strain snc1, stronger effect = lower value 1 | locus YBL061C, strain skt5, stronger effect = lower value 1 | locus YBR009C, strain hhf1, stronger effect = lower value 0.986 | locus YBR023C, strain chs3, stronger effect = lower value 1 | locus YBR171W, strain sec66, stronger effect = lower value 0.992 | locus YBR231C, strain swc5, stronger effect = lower value 0.982 | locus YBR279W, strain paf1, stronger effect = lower value 0.999 | locus YCL011C, strain gbp2, stronger effect = lower value 0.988 | locus YCL016C, strain dcc1, stronger effect = lower value 0.991 | locus YCL061C, strain MRC1, stronger effect = lower value 0.994 | locus YCL069W, strain vba3, stronger effect = lower value 0.997 | locus YCR088W, strain abp1, stronger effect = lower value 0.998 | locus YDL005C, strain med2, stronger effect = lower value 0.998 | locus YDL040C, strain nat1, stronger effect = lower value 0.985 | locus YDR001C, strain nth1, stronger effect = lower value 0.992 | locus YDR069C, strain doa4, stronger effect = lower value 0.982 | locus YDR137W, strain rgp1, stronger effect = lower value 1.01 | locus YDR159W, strain sac3, stronger effect = lower value 0.97 | locus YDR195W, strain ref2 0.948 | locus YDR297W, strain sur2, stronger effect = lower value 0.994 | locus YDR334W, strain swr1, stronger effect = lower value 0.996 | locus YDR335W, strain msn5, stronger effect = lower value 0.996 | locus YDR392W, strain spt3, stronger effect = lower value 0.775 | locus YEL003W, strain gim4, stronger effect = lower value 0.992 | locus YEL037C, strain rad23, stronger effect = lower value 0.997 | locus YEL061C, strain CIN8 (second series), stronger effect = lower value 0.989 | locus YER015W, strain faa2, stronger effect = lower value 0.996 | locus YER016W, strain bim1, stronger effect = lower value 0.993 | locus YER111C, strain swi4, stronger effect = lower value 0.992 | locus YER155C, strain BEM2 (second series), stronger effect = lower value 0.923 | locus YFR010W, strain ubp6, stronger effect = lower value 0.994 | locus YGL167C, strain pmr1, stronger effect = lower value 0.993 | locus YGL173C, strain kem1, stronger effect = lower value 0.991 | locus YGL227W, strain vid30, stronger effect = lower value 0.991 | locus YGL240W, strain doc1, stronger effect = lower value 0.978 | locus YGL253W, strain hxk2, stronger effect = lower value 0.984 | locus YHR013C, strain ard1, stronger effect = lower value 0.956 | locus YHR027C, strain rpn1, stronger effect = lower value 0.996 | [1] 0.976 | [2] 0.954 | locus YHR142W, strain chs7, stronger effect = lower value 1.01 | locus YJL092W, strain hpr5, stronger effect = lower value 0.991 | locus YJL095W, strain BCK1 (second series), stronger effect = lower value 0.992 | [3] 0.967 | locus YJL115W, strain asf1, stronger effect = lower value 0.993 | locus YJL129C, strain trk1, stronger effect = lower value 0.984 | locus YJL154C, strain vps35, stronger effect = lower value 1 | locus YJL164C, strain tpk1, stronger effect = lower value 1 | locus YJL166W, strain qcr8, stronger effect = lower value 0.976 | [9] 0.997 | [4] 0.899 | locus YKL160W, strain elf1, stronger effect = lower value 1.01 | locus YKR026C, strain gcn3, stronger effect = lower value 0.986 | locus YKR091W, strain srl3, stronger effect = lower value 0.999 | locus YLL001W, strain dnm1, stronger effect = lower value 0.98 | locus YLL026W, stronger effect = lower value 0.991 | locus YLL041C, strain sdh2, stronger effect = lower value 1 | locus YLR027C, strain aat2, stronger effect = lower value 0.997 | [5] 0.972 | locus YLR221C, strain rsa3, stronger effect = lower value 1 | locus YLR258W, strain gsy2, stronger effect = lower value 0.992 | locus YLR262C, strain YPT6 (second series), stronger effect = lower value 1.02 | locus YLR320W, strain mms22, stronger effect = lower value 0.971 | locus YLR342W, strain FKS1, stronger effect = lower value 0.993 | locus YLR357W, strain rsc2, stronger effect = lower value 0.957 | locus YLR370C, strain arc18, stronger effect = lower value 0.998 | locus YLR384C, strain iki3, stronger effect = lower value 0.992 | locus YML120C, strain ndi1, stronger effect = lower value 1.01 | locus YMR058W, strain fet3, stronger effect = lower value 0.992 | locus YMR125W, strain sto1, stronger effect = lower value 0.955 | locus YMR129W, stronger effect = lower value 0.988 | locus YMR205C, strain PFK2, stronger effect = lower value 0.967 | locus YMR231W, strain pep5, stronger effect = lower value 0.995 | locus YNL071W, strain lat1, stronger effect = lower value 0.995 | [6] 0.927 | locus YNL209W, strain ssb2, stronger effect = lower value 1 | locus YNL248C, strain rpa49, stronger effect = lower value 0.982 | locus YNL322C, strain KRE1 (second series), stronger effect = lower value 0.991 | locus YNR049C, strain mso1, stronger effect = lower value 0.998 | locus YOR001W, strain rrp6, stronger effect = lower value 1 | locus YOR070C, strain gyp1, stronger effect = lower value 0.995 | locus YOR080W, strain dia2, stronger effect = lower value 0.99 | locus YOR083W, strain WHI5, stronger effect = lower value 1.02 | locus YOR106W, strain vam3, stronger effect = lower value 1.01 | [7] 0.969 | locus YOR265W, strain rbl2, stronger effect = lower value 0.993 | locus YOR270C, strain vph1, stronger effect = lower value 0.98 | locus YOR290C, strain snf2, stronger effect = lower value 0.981 | locus YPL051W, strain arl3, stronger effect = lower value 1.01 | locus YPL078C, strain atp4, stronger effect = lower value 1.01 | locus YPL106C, strain sse1, stronger effect = lower value 0.997 | locus YPL240C, strain hsp82, stronger effect = lower value 0.987 | [8] 0.968
